This is a sample that favours compounds with a hit; in the whole collection about 12% have one here.
WT yeast gro inh: growth inhibition of WT strain, primary screen, mitochondrial fusion inhibitor project, WT and mutant strains, chemical genetic; mitochondrial fusion phenotypic screen; inhibition, % at 10 µM; 2.1% of 190,000 active; AID 1362, 2008; in the data active means inhibition above about 58%; tested in S. cerevisiae
Arbovirus anti: antivirals against arbovirus infection, primary screen, cell-based, full library, 10K replicate subset. arbovirus infection cell-based antiviral screen. inhibition, % at 10 µM. 0.37% of 200,000 active; in the data active means inhibition above about 30%
CHOP inhibitor: inhibitors of CHOP promoter induction, primary screen, cell-based, unfolded protein response, luciferase reporter; CHO-K1 CHOP-promoter luciferase, tunicamycin-induced, 15-18 h; inhibition, % at 10 µM; 3.8% of 220,000 active; AID 2732, 2010;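 active means compounds that reduced the stress-induced luciferase reporter signal by more than about 70% of percent inhibition, limit read from the data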
L major viab: Leishmania major promastigote growth inhibition, primary screen | 9% of 200,000 active | Leishmania major promastigotes, resazurin fluorescence viability | inhibition, % at 10 µM | AID 1063, 2008; in the data active means inhibition above about 50%;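 further: promastigotes grown with compound for 44 hours at 28 °C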
Each line names hits and unclear results; the compound was inactive in the other large screens; ! = a repeat was not active.

CCCCNC(=S)Nc1ccccc1Cc1ccccc1	WT yeast gro inh 73
CCOC(=O)N1CCC2(CC1)C(C#N)=C(N)Oc1c2sc2nc(C)cc(C)c12	none
CC(C)N(C(=S)NC1CCCCC1)c1ccccc1	WT yeast gro inh 59
CC(C)=CCC/C(C)=C/CC(C)(C)CNCCN1CCNCC1	L major viab 100 (no result: CHOP inhibitor)
O=C(CSc1nc2cc(Cl)ccc2o1)NCCc1ccccc1	WT yeast gro inh 68
CCOC(=O)c1c(N)sc(C(O)(C(F)(F)F)C(F)(F)F)c1-c1ccccc1	WT yeast gro inh 96.8, CHOP inhibitor 104.7
O=c1oc(-c2cccs2)nc2sc3c(c12)CCCC3	Arbovirus anti 34
COc1ccc(S(=O)(=O)NC(N)=NCCc2ccccc2)cc1	none
Cc1ccc(C(NC(=O)/C=C\c2ccc3c(c2)OCO3)C(=O)Nc2ccc3c(c2)OCO3)cc1 (stereo not drawn)	L major viab 100
CCOc1ccc(OCCNC2CCCC2)cc1	L major viab 84
COc1ccccc1NC(=S)N(CCN1CCCCCC1)Cc1cccs1	L major viab 57
CSc1nsc2nc(=O)c(/C=C3\C(C)=Nc4ccccc43)c(N)n12	Arbovirus anti 32
N#C/C(=C/c1ccc(CNS(=O)(=O)c2ccccc2)o1)C(N)=O	L major viab 51
CCOC(=O)C1=C(CNCCc2ccc(Cl)cc2)NC(=O)NC1c1ccc2c(c1)OCO2 (stereo not drawn)	L major viab 80.2
COc1ccc(-c2cnnc(N/N=C/c3ccc(O)cc3)n2)cc1	CHOP inhibitor 81.4
CCN(c1ccccc1)S(=O)(=O)c1cc(C(=O)Oc2ccc3c(C)cc(=O)oc3c2)ccc1C	L major viab 67
CCNc1nc(NC(C)(C)C)nc(N2CCCCC2)n1	WT yeast gro inh 78, L major viab 95
O=C(NC1CCCc2ccccc21)C(Cc1ccccc1)NS(=O)(=O)c1cccs1 (stereo not drawn)	L major viab 77
CC(C)=NOCc1ccc(-c2cn([C@@H]3COC[C@H]3O)nn2)cc1	none
COc1ccc(/C=N/n2cnnc2)cc1Br	none (no result: WT yeast gro inh, Arbovirus anti, L major viab)
O=C(CSc1nc2cc([N+](=O)[O-])ccc2n1-c1ccc(F)cc1)NC1CCS(=O)(=O)C1 (stereo not drawn)	none
COc1ccc(/C=N/NC(=O)c2ccc(CN3c4cccc5cccc(c45)S3(=O)=O)cc2)cc1	L major viab 82
Cc1cc(Br)c(Cl)cc1NC(=O)CN1C(=O)C2C3CC(c4ccccc4)C(C3)C2C1=O (stereo not drawn)	WT yeast gro inh 69.6, L major viab 84.0
Cc1ccccc1-c1noc(-c2ccc(Cl)cc2)n1	none
O=C(CN1CCSC1=NCc1ccccc1)c1ccc(Cl)cc1	none
O=S(=O)([O-])CCC[n+]1c(/C=C\Nc2ccccc2)oc2ccc(-c3ccccc3)cc21	none
O=C1Cc2cc(CCN3CCN(c4nsc5ccccc45)CC3)c(Cl)cc2N1	none (no result: L major viab)
Cc1ccc2nc(NC(=O)c3ccc(N4C(=O)CCC4=O)cc3)sc2c1	none
COc1ccc(S(=O)(=O)N2CCN(C3CCCCCCC3)CC2)cc1	CHOP inhibitor 74!, L major viab 73
COc1ccc(C2CNC(=O)C2)cc1OC1CCCC1 (stereo not drawn)	none
COc1cc(NC(=O)c2cccnc2)ccc1-c1cc2ccccc2oc1=O	CHOP inhibitor 76.9
COc1ccc(NC(=O)NCCN2CCN(c3cccc(Cl)c3)CC2)cc1	L major viab 85.2
N/C(=N\OC(=O)CC(c1ccccc1)c1ccccc1)c1cccnc1	none
COC(=O)c1cn(NC(=O)Cn2nc([N+](=O)[O-])c(Br)c2C)c(=O)c2ccccc12	none
CCNC(=S)N/N=C(\C)c1ccc2ccccc2c1	WT yeast gro inh 72
Cc1nc2c3cc(F)ccc3n(Cc3ccccc3F)c2s1	none
CC(=O)N1c2ccccc2Nc2ccccc21	none
Cc1ccc(NS(=O)(=O)c2ccc(OCC(=O)NCC3CCCO3)cc2)cc1 (stereo not drawn)	none
O=C(C1CCN(S(=O)(=O)c2ccc(F)cc2)CC1)N1CCOCC1	none
O=C(Nc1cccc2c1[nH]c1ccccc12)C(F)(F)F	none
O=C(CSc1nc2ncccc2[nH]1)c1ccc2c(c1)OCO2	none (no result: WT yeast gro inh, Arbovirus anti, L major viab)
COC(CN(C(=O)CCl)C(C(=O)NC1CCCCC1)c1ccc(Cl)cc1)OC (stereo not drawn)	L major viab 81
